PAX8 inh HTS = PAX8 transcriptional activity inhibition. RMG-I TPO-luciferase reporter, SteadyGlo, 24 h. inhibition, % at 12.6 µM. 360,000 compounds, 1.2% hits. AID 652154;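 active = mean replicate inhibition at least 60% with every replicate also reaching 60%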;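 note: luciferase light reporting Pax8 driven TPO promoter activity; plate controls were median of neutral control wells for no effect and mitoxantrone controls for full effect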
EWS-Fli inh = inhibitors of EWS/Fli oncoprotein transcriptional activity; A673 NR0B1-luciferase reporter, viability-normalised; inhibition, % at 12.6 µM; 350,000 compounds, 0.67% hits; AID 651661;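 active = mean inhibition of at least 50% after viability correction, with every replicate also passing that limit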;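 note: firefly luciferase signal divided by Alamar Blue viability fluorescence both relative to DMSO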
TWEAK-Fn14 inh = blocks TWEAK-Fn14 interaction in a reporter cell assay | 360,000 compounds, 2% hits | inhibition, % at 10 µM | TWEAK-stimulated Fn14 reporter cells, luciferase luminescence, 8 h | AID 1159606; in the data active = inhibition above about 50%
TROY signal inh = TROY signaling inhibition | Q293 LMP1-TROYcd NF-kB luciferase reporter, 4 h | inhibition, % at 10 µM | 360,000 compounds, 0.98% hits | AID 1347056;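 active = compounds whose plate-normalised and pattern-corrected inhibition of the luciferase reporter signal at the single screening dose is 50% or more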
LGR2 inh = blocks bursicon-induced cAMP signaling via Drosophila LGR2. AID 720647. inhibition, % at 9.99 µM. 380,000 compounds, 0.35% hits. HEK293 LGR2, CRE-luciferase, bursicon-stimulated, 4 h;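 active = drop in luminescence signal, shown as inhibition above about 50% in the replicate tests, limit read from the data, passing the limit was not always enough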;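 note: agonist challenge used bursicon conditioned medium at about half maximal strength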
* = called active by the depositor. Most compounds without a hit are left out; they make up all but 2.8% or so of the library.

`N#C/C(=C\c1ccccc1[N+](=O)[O-])C(=O)NCc1ccccc1` gave PAX8 inh HTS 3, EWS-Fli inh -5, TWEAK-Fn14 inh -3, TROY signal inh -17 and LGR2 inh -5.
`CC(/C=N\N1CCN(c2ccc(Cl)cc2)CC1)=C\c1ccccc1` gave TWEAK-Fn14 inh -6, TROY signal inh 62* and LGR2 inh -1.
Screening C[C@H](CO)N1C[C@H](C)[C@@H](CN(C)Cc2ccc(-c3ccccc3)cc2)Oc2ccc(NC(=O)CCN3CCOCC3)cc2CC1=O returned EWS-Fli inh 4 and LGR2 inh 2.
Screening Cc1ccccc1NC(=O)c1cnc2ccccn2c1=O returned TWEAK-Fn14 inh 83* and TROY signal inh 34.
`CO[C@@H]1CN(C)C(=O)c2cc(NS(C)(=O)=O)ccc2OC[C@@H](C)N(C(=O)C2CCCC2)C[C@@H]1C` gave PAX8 inh HTS 9, EWS-Fli inh -6 and LGR2 inh -16.
For CCNc1oc(COc2cccc(C)c2)nc1C#N the results were TWEAK-Fn14 inh -45, TROY signal inh -49 and LGR2 inh -48.
For C[C@@H]1CCCCO[C@H](CN(C)C(=O)NC2CCCCC2)[C@H](C)CN([C@@H](C)CO)C(=O)c2cc(NC(=O)Nc3ccc(C(F)(F)F)cc3)ccc2O1 the results were PAX8 inh HTS 71*, EWS-Fli inh 3 and LGR2 inh 15.
`COC(=O)C[C@@H]1CC[C@@H]2[C@H](COc3ccc(NC(=O)Nc4ccccc4C)cc3C(=O)N2C)O1` gave PAX8 inh HTS 8, EWS-Fli inh -8 and LGR2 inh 14.
For CC(C)C#Cc1ccc2c(c1)O[C@H](CN(C)C(=O)c1ccccn1)[C@@H](C)CN([C@H](C)CO)S2(=O)=O the results were EWS-Fli inh 5 and LGR2 inh 1.
Screening Cc1ccc(C)c(N2CCN(C(=O)Nc3ccc4c(c3)N(C)C(=O)CS4)CC2)c1 returned PAX8 inh HTS 15, EWS-Fli inh 15, TWEAK-Fn14 inh 52*, TROY signal inh 40 and LGR2 inh -1.
For C[C@@H]1CN([C@H](C)CO)C(=O)c2cc(NS(=O)(=O)c3ccc(F)cc3)ccc2O[C@@H](C)CCCCO[C@H]1CN(C)Cc1ccc(Cl)c(Cl)c1 the results were PAX8 inh HTS 69*, EWS-Fli inh 20 and LGR2 inh 35.
`COC(=O)CC1CC2(C(=O)OC)c3[nH]c4ccccc4c3CCN2C1=O` (stereo not given) gave PAX8 inh HTS 0, EWS-Fli inh 6, TWEAK-Fn14 inh 16, TROY signal inh 10 and LGR2 inh 2.
Screening CCOc1ccc(CN2CCN(Cc3c(C)nn(CC)c3C)CC2CCO)cc1 (stereo not given) returned PAX8 inh HTS 12, EWS-Fli inh -1, TWEAK-Fn14 inh 76*, TROY signal inh 0 and LGR2 inh -8.
CCS(=O)(=O)N1CC2(CN(Cc3ccc4c(c3)OCO4)[C@H](CO)c3c2c2ccc(OC)cc2n3C)C1 was read as EWS-Fli inh -10 and LGR2 inh 4.
For Cc1ccc(NC(=O)Cn2nc(C)c3ccccc3c2=O)cc1 the results were TWEAK-Fn14 inh 72*.
For C=C1C(C(=O)N2CCN(C)CC2)C1C(=O)N1CCN(C)CC1 (stereo not given) the results were EWS-Fli inh 3, TWEAK-Fn14 inh 3, TROY signal inh 10 and LGR2 inh -13.
Screening Cc1nn2cc(-c3ccccc3)nc2[nH]c1=O returned TWEAK-Fn14 inh -10 and TROY signal inh -4.
For O=C(C[C@H]1CC[C@@H]2[C@H](COC[C@H](O)CN2S(=O)(=O)c2ccccc2)O1)Nc1ccc(-c2ccccc2)cc1 the results were PAX8 inh HTS 63*, EWS-Fli inh 6 and LGR2 inh 26.
For O=C(C[C@H]1C=C[C@@H](NC(=O)CC2CC2)[C@@H](CO)O1)NCc1ccc(Cl)cc1 the results were PAX8 inh HTS -1, EWS-Fli inh 2 and LGR2 inh 5.
For O=C(COC(=O)C1=COCCO1)Nc1ccccc1Oc1ccccc1 the results were TWEAK-Fn14 inh 64* and TROY signal inh 11.
Cc1cccc(N/C=C/C(=O)c2ccc(Cl)cc2)c1 was read as PAX8 inh HTS -81, EWS-Fli inh -37, TWEAK-Fn14 inh 13, TROY signal inh -23 and LGR2 inh -69.
Screening CC(C)NC(=O)N(C)C[C@@H]1Oc2cc(C#C[C@@H](C)O)ccc2S(=O)(=O)N([C@H](C)CO)C[C@@H]1C returned PAX8 inh HTS -18, EWS-Fli inh -6 and LGR2 inh -2.
COc1ccc(S(=O)(=O)N(C)C[C@@H]2OCCCC[C@H](C)Oc3ccc(NS(=O)(=O)c4ccc(C)cc4)cc3C(=O)N([C@@H](C)CO)C[C@@H]2C)cc1 was read as PAX8 inh HTS 42, EWS-Fli inh 12 and LGR2 inh 17.
Screening CCc1nc2c(c(=O)[nH]1)C1(CCCC1)Cc1ccccc1-2 returned TWEAK-Fn14 inh 18 and TROY signal inh 0.
Screening COc1ccccc1NC(=O)NC1CC(=O)N(c2ccc3c(c2)OCCO3)C1 (stereo not given) returned PAX8 inh HTS 0, EWS-Fli inh 2, TWEAK-Fn14 inh 13, TROY signal inh -8 and LGR2 inh 7.
CC(=O)N(C)C1=C(N2CCOCC2)C(=O)c2ccccc2C1=O was read as TWEAK-Fn14 inh 74* and TROY signal inh 32.
Screening Cc1ccccc1S(=O)(=O)NCC[C@@H]1CC[C@@H](NC(=O)C2CCC2)[C@H](CO)O1 returned PAX8 inh HTS -7, EWS-Fli inh 6 and LGR2 inh 24.
`Oc1ccc(/C=C/c2ccc3ccccc3n2)cc1` gave PAX8 inh HTS 58, EWS-Fli inh 79*, TWEAK-Fn14 inh 92*, TROY signal inh 74* and LGR2 inh 96*.
`C[C@H](CO)N1C[C@H](C)[C@@H](CN(C)Cc2ccc(C(F)(F)F)cc2)Oc2c(NC(=O)Nc3ccccc3)cccc2C1=O` gave PAX8 inh HTS 12, EWS-Fli inh 9 and LGR2 inh -6.
For CN1CCN(CC(=O)Nc2nc3c(s2)CCCC3)CC1 the results were PAX8 inh HTS 13, EWS-Fli inh 6, TWEAK-Fn14 inh 2, TROY signal inh -14 and LGR2 inh -6.
`COc1ccc2c(c1)c(CC(=O)NCc1cc([N+](=O)[O-])ccc1O)c(C)n2C(=O)c1ccc(Cl)cc1` gave PAX8 inh HTS -1, EWS-Fli inh 1, TWEAK-Fn14 inh 43, TROY signal inh 62* and LGR2 inh 3.

Bioassay records as filed in PubChem.
